Measurements from PubChem BioAssay AID1159580 (chemical genetic matrix, 2015).
Values joined by “and” are separate entries in the source; they are usually repeats but may differ in a detail not shown here. Identical values can stand only once. Among all 5,500 compounds or so, about 2,000 (36%) were called active. Another 18% or so got no clear call; they are omitted. Cut-off read from the data, not from the text of the source: active = normalized growth mostly below about 0.91 (no sharp cut-off); inconclusive = no clear call, values can overlap the other calls; inactive = mostly above about 0.92. The list shows a part of the results.

Experiment: chemical genetic growth profiling, strain panel (AID 1159580);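 note: tested at 20 µM; growth read once vehicle control cultures reached saturation at 30 °C; 1 = growth at the plate median or of vehicle wells; lower values mean less growth of the strain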
Conditions: S. cerevisiae deletion strains, growth OD

Measured: normalized growth

CC(C)N1C(=O)c2ccccc2NS1(=O)=O
inactive: locus YAL013W, strain DEP1, hits give low values 1 | locus YAL021C, strain ccr4, hits give low values 0.947 | locus YAL026C, strain drs2, hits give low values 0.976 | locus YAL030W, strain snc1, hits give low values 0.963 | locus YBL061C, strain skt5, hits give low values 0.973 | locus YBR009C, strain hhf1, hits give low values 0.961 | locus YBR021W, strain FUR4, hits give low values 0.966 | locus YBR023C, strain chs3, hits give low values 0.983 | locus YBR171W, strain sec66, hits give low values 0.968 | locus YBR229C, strain ROT2, hits give low values 1 | locus YBR231C, strain swc5, hits give low values 0.994 | locus YBR279W, strain paf1, hits give low values 0.977 | locus YCL011C, strain gbp2, hits give low values 0.962 | locus YCL016C, strain dcc1, hits give low values 0.969 | locus YCL029C, strain bik1, hits give low values 0.999 | locus YCL069W, strain vba3, hits give low values 0.969 | locus YCR088W, strain abp1, hits give low values 0.978 | locus YDL005C, strain med2, hits give low values 0.973 | locus YDL035C, strain GPR1, hits give low values 1.01 | locus YDL040C, strain nat1, hits give low values 0.972 | locus YDL074C, strain BRE1, hits give low values 1.02 | locus YDL101C, strain DUN1, hits give low values 1.01 | locus YDL134C, strain PPH21, hits give low values 0.998 | locus YDL185W, strain tfp1, hits give low values 1 | locus YDL192W, strain arf1, hits give low values 1.01 | locus YDR001C, strain nth1, hits give low values 0.955 | locus YDR069C, strain doa4, hits give low values 0.995 | locus YDR101C, strain arx1, hits give low values 0.999 | locus YDR137W, strain rgp1, hits give low values 0.971 | locus YDR150W, strain NUM1, hits give low values 0.996 | locus YDR159W, strain sac3, hits give low values 1.02 | locus YDR162C, strain NBP2, hits give low values 1.02 | locus YDR195W, strain ref2 0.935 | locus YDR297W, strain sur2, hits give low values 0.988 | locus YDR318W, strain mcm21, hits give low values 1.01 | locus YDR334W, strain swr1, hits give low values 0.957 | locus YDR335W, strain msn5, hits give low values 0.978 | locus YDR388W, hits give low values 0.998 | locus YDR392W, strain spt3, hits give low values 1.02 | locus YDR502C, strain sam2, hits give low values 1.01 | locus YEL003W, strain gim4, hits give low values 0.973 | locus YEL037C, strain rad23, hits give low values 0.976 | locus YEL061C, strain CIN8 (second series), hits give low values 0.966 | locus YEL061C, strain CIN8, hits give low values 0.992 | locus YER015W, strain faa2, hits give low values 0.966 | locus YER016W, strain bim1, hits give low values 0.965 | locus YER110C, hits give low values 1 | locus YER111C, strain swi4, hits give low values 0.979 | locus YER155C, strain BEM2 (second series), hits give low values 1 | locus YER155C, strain BEM2, hits give low values 0.994 | locus YER167W, strain BCK2, hits give low values 1 | locus YFR010W, strain ubp6, hits give low values 0.96 | locus YGL078C, strain dbp3, hits give low values 0.993 | locus YGL086W, strain mad1, hits give low values 0.996 | locus YGL167C, strain pmr1, hits give low values 0.958 | locus YGL173C, strain kem1, hits give low values 0.979 | locus YGL227W, strain vid30, hits give low values 0.989 | locus YGL240W, strain doc1, hits give low values 1 | locus YGL248W, strain PDE1, hits give low values 1.01 | locus YGL253W, strain hxk2, hits give low values 0.984 | locus YGR078C, strain PAC10, hits give low values 0.995 | locus YGR135W, strain pre9, hits give low values 1.01 | locus YGR229C, strain SMI1, hits give low values 1.02 | locus YGR252W, strain gcn5, hits give low values 1.01 | locus YHR013C, strain ard1, hits give low values 0.95 | locus YHR027C, strain rpn1, hits give low values 0.968 | locus YHR030C, strain SLT2, hits give low values 0.972 and 0.994 | locus YHR079C, strain IRE1 (second series), hits give low values 1 | locus YHR079C, strain IRE1, hits give low values 0.982 | locus YHR094C, strain hxt1, hits give low values 0.996 | locus YHR129C, strain ARP1, hits give low values 0.996 | locus YHR142W, strain chs7, hits give low values 0.962 | locus YHR200W, strain rpn10, hits give low values 0.995 | locus YIL066C, strain RNR3, hits give low values 1.03 | locus YIL073C, strain SPO22, hits give low values 1.07 | locus YIL125W, strain kgd1, hits give low values 1.01 | locus YIR030C, strain dcg1, hits give low values 0.997 | locus YJL092W, strain hpr5, hits give low values 0.971 | locus YJL095W, strain BCK1 (second series), hits give low values 0.969 | locus YJL095W, strain BCK1, hits give low values 1.01 and 0.986 | locus YJL115W, strain asf1, hits give low values 0.956 | locus YJL129C, strain trk1, hits give low values 0.961 | locus YJL134W, strain LCB3, hits give low values 1 | locus YJL154C, strain vps35, hits give low values 0.963 | locus YJL164C, strain tpk1, hits give low values 0.988 | locus YJL166W, strain qcr8, hits give low values 0.987 | locus YJL168C, strain set2, hits give low values 1 | locus YJL187C, strain SWE1 (second series), hits give low values 0.997 | locus YJR043C, strain POL32, hits give low values 1 | locus YJR066W, strain TOR1, hits give low values 0.962 | locus YJR075W, strain HOC1, hits give low values 1.02
